Compounds with a hit are over-represented: about 11% of the library has one in this group of screens.
AMA1 RON2 block = AMA1-RON2 (P. falciparum) interaction inhibition; actives 0.2% (n = 360,000); Potency, µM (series often up to 58.2 µM), inactives show top-dose activity change, negative = inhibition, usual class: inhibitors; AID 720542; AlphaScreen AMA1-biotinylated RON2 peptide binding;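 also: 0% = vehicle wells and -100% = peptide control; nearly all actives have a fitted effect of over 45% in size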
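AMA1 (3D7) with his tag at 25 nM final met compounds first, then biotinylated RON2 peptide at 25 nM; detection used donor plus acceptor beads, 10 µg/mL apiece, read by AlphaScreen after 30 min at room temperature.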
Pf growth 96h = P. falciparum growth inhibition at 96 hours; P. falciparum luciferase reporter growth, 96 h; Potency, µM (titrated, usually from 28.7 µM), for the others: top-dose activity change, negative = inhibition, hits mostly inhibitors; actives 6.9% (n = 320,000); AID 504834
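Luminescence readout: decreased luciferase signal marks inhibited growth of reporter-expressing P. falciparum in infected red cells (2% hematocrit, 0.05% parasitemia final), exposed to compound two generations (96 h, 37 C, 5% CO2).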
Pf growth 48h = P. falciparum growth inhibition at 48 hours (one generation). P. falciparum luciferase growth in erythrocytes, 48 h. Potency, µM (doses to about 28.7 µM), inactives show at the highest dose activity change, negative = inhibition, usual class: inhibitors. actives 5.9% (n = 310,000)
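Firefly luciferase activity from engineered P. falciparum reports growth; inhibitors lower the luminescent signal. Cultures contained 2% hematocrit erythrocytes at 0.1% final parasitemia.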
HCV inhibitor = inhibitors of hepatitis C virus infection; Huh7.5.1 HCVcc-Cre infection, luciferase reporter, 44 h; Potency, µM (top dose mostly 41.8 µM), for the others: at the top dose activity change, negative = inhibition, most hits filed as inhibitors; actives 3.4% (n = 340,000)
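After 44 h co-culture of compound, cells and HCVcc-Cre (~0.5 moi), substrate is added for 15 min at room temperature and luciferase measured over 15 sec. Cells were seeded at 1,000/well and pre-cultured 4 h.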
* marks the source's active call; other numbers are inactive results; ? = inconclusive; nt = not tested or not shown; [ ] = another dose, or the depositor's remark. Calls follow the shape of the dose curve; as a rule, active = well fitted curve in the direction sought with a large enough effect; inconclusive = small, poorly fitted or top-dose-only effect, or another doubt; inactive = no such curve, though single readings can be large; an effect the other way counts as inactive or inconclusive. Unless noted, % is scaled to controls: 0 for no effect and ±100 for the full control effect; potency is read from the fitted curve at half-maximal effect.

SMILES	AMA1 RON2 block	Pf growth 96h	Pf growth 48h	HCV inhibitor
C[C@@H]1CCCCO[C@H](CN(C)C(=O)C2CCCCC2)[C@@H](C)CN([C@H](C)CO)C(=O)c2cc(N(C)C)ccc2O1	5.4%	nt	nt	nt
COC(=O)C[C@H]1c2cc(C(F)(F)F)ccc2S(=O)(=O)N1Cc1ccccc1OC	6.9%	nt	nt	-15.7%
CCSc1nc2ccccc2n1C(=O)/C=C\c1ccc(OC)c(OC)c1	-4.9%	?	?	14.1µM*
Cn1c(NN)nc2c1c(=O)n(Cc1ccccc1)c(=O)n2C	80.3%	0.5%	11.7µM*	3.3%
Cc1ccc2c(C)c(C(=O)Nc3cccnc3)oc2c1C	6.2%	nt	nt	6.6%
Clc1ccc2c(N/N=C/c3ccccc3Br)ccnc2c1	9.1%	0.522µM*	0.657µM*	?
O=C(Cc1ccc(-n2c(=O)c3ccccc3n(Cc3ccccc3F)c2=O)cc1)NCC1CCCO1 (stereo unspecified)	9.5%	4.65µM*	-14.8%	-6.5%
O=C(Cn1[nH]c(=O)c2ccccc2c1=O)NCCN1C(=O)S/C(=C\c2ccccc2)C1=O	-2.2%	nt	nt	11.2µM*
O=C(COc1ccccc1)Nc1ccc2[nH]ncc2c1	-0.4%	29.3%	-11.4%	-1.8%
CCOC(=O)C1CCN(C(=O)COc2ccc(S(=O)(=O)N3CCCC3)cc2C)CC1	-3.4%	3.29µM*	-21.0%	-26.4%
O=C(c1noc2c1CCCC2)N1CCc2c([nH]c3ccccc23)C1c1ccccn1 (stereo unspecified)	11.1%	?	?	-24.0%
Cc1ccc(S(=O)(=O)N2C[C@H]3C(=O)C[C@@H](c4cccs4)N(S(=O)(=O)c4ccc(C)cc4)[C@H]3C[C@H]2c2ccccc2)cc1	0.8%	nt	nt	nt
COCCNC(=O)c1ccc2c(=O)n(Cc3ccco3)c(SCC(=O)NC3CCCC3)nc2c1	-0.2%	11.7µM*	nt	-3.6%
O=C1Nc2ccccc2C1(O)c1ccccc1 (stereo unspecified)	2.3%	0.104µM*	-1.0%	8.9%
Cc1cc(N/N=C/c2cccc(Cl)c2)nc(NCc2ccccc2)n1	-18.4%	?	0.828µM*	12.6µM*
COc1ccccc1C(=O)NNC(=O)c1cccc(O)c1	-4.1%	6.57µM*	162.8%	14.7%
CNc1cncc(-c2ccc(CN3CCOCC3)cc2)n1	0.5%	nt	nt	nt
O=C1c2cccc3cccc(c23)C(=O)N1CC1CCN(CC(O)COc2ccc3ccccc3c2)CC1 (stereo unspecified)	?	0.7%	-4.1%	7.94µM*
C/C(=N\NC(=O)c1ccncc1)c1cccc(NC(=O)c2ccc(C(C)(C)C)cc2)c1	72.6%	-14.2%	58.5%	10µM*
CC1=NOC(=O)/C1=C\c1ccc(-c2ccccc2Br)o1	?	14.7µM*	5.4%	-17.4%
CCN(CC)C(=O)COc1ccc2c(-c3ccccc3)cc(=O)oc2c1	-1.9%	183.9%	?	-11.6%
COc1ccc(-c2cn3c(C)c(C(=O)N4CCN(c5ccccc5F)CC4)sc3n2)cc1	0.0%	?	?	?
CCOc1ncccc1C(=O)N1CCN(C(c2ccccc2)c2ccccc2)CC1	-0.1%	?	?	11.2µM*
Cc1ccccc1NC(=O)COc1ccc2oc(=O)cc(C)c2c1	-5.3%	15.3%	-3.1%	-20.6%
CC1(C)CC(=O)C(C(C2=C(O)CC(C)(C)CC2=O)c2ccc(Br)s2)C(=O)C1 (stereo unspecified)	-1.6%[11.6 µM]	?	?	3.9%
COc1ccc(C(C(=O)NCCC(C)C)N(CCO)C(=O)c2snc(C(N)=O)c2N)cc1 (stereo unspecified)	-2.3%	?	-18.8%	12.3%
CCOCc1nc2nc(Cl)c(Cl)nc2[nH]1	8.5%	nt	nt	nt
COc1cccc(N(C(=O)c2snc(C(N)=O)c2N)C(C(=O)NCC2CCCO2)c2ccc3ncccc3c2)c1 (stereo unspecified)	-3.7%	-3.5%	?	-8.6%
CSc1nnc(Nc2ccccc2C)s1	-2.8%	9.28µM*	nt	-6.5%
N#CCC(=O)Nc1ccc(C(=O)Nc2cccc(S(=O)(=O)N3CCCC3)c2)cc1	1.1%	nt	nt	nt
